Source: PubChem BioAssay (Tox21)
Records with an inconclusive call do not appear. Activity calls are given as the source filed them. Unless noted, calls follow the shape of the dose curve; as a rule, active = well fitted curve in the direction sought with a large enough effect in the repeat runs; inconclusive = weak or mixed curves; inactive = no such curve, though single readings can be large; an effect the other way counts as inactive or inconclusive.

Columns and labels:
[1] = qHTS assay for small molecule agonists of the p53 signaling pathway (AID 651631; calls by dose curve; also: nearly all actives have a fitted effect of over 15% in size; also: potency is read from the fitted curve at half-maximal effect)
How it was run: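 Fluorescence intensity from cleaved LiveBLAzer B/G substrate (2 h, room temperature) served as the signal. Beforehand, HCT-116 reporter cells bearing p53 response elements were treated 16 h at 37 °C with DMSO-dissolved compounds.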

[2] = qHTS assay for small molecules that induce genotoxicity in human embryonic kidney cells expressing luciferase-tagged ATAD5 (AID 651632); also: nearly all actives have a fitted effect of over 15% in size
How it was run: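 Luminescence read-out: after 16 hr compound exposure at 37C, ATAD5-luciferase HEK293T cells received Amplite, 30 min RT, then CCD imaging. A rise in signal marks genotoxic stress.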

[3] = qHTS assay for small molecule agonists of the p53 signaling pathway - cell viability (AID 651633; calls by dose curve;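 also: p53RE-bla HCT reporter cells with a stable beta-lactamase p53 reporter; series mostly up to about 83 µM; nearly all actives have a fitted effect of over 30% in size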)
How it was run: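 Viability counter-read: CellTiter-Glo luminescence (30 min, room temperature) in the same p53RE-bla plates. These plates had been exposed to compounds for 16 h at 37 C.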

[4] = qHTS assay for small molecules that induce genotoxicity in human embryonic kidney cells expressing luciferase-tagged ATAD5 - cell viability (AID 651634; calls by dose curve; also: nearly all actives have a fitted effect of over 25% in size)
How it was run: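 HEK293T ATAD5-luc cells, 2,000/well; compound 15.5 hr, 37C/5% CO2; CellTiter-Fluor 30 min, 37C; fluorescence read.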

[5] = qHTS assay for small molecule disruptors of the mitochondrial membrane potential - cell viability (AID 720634; calls by dose curve;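 also: human HepG2 liver cancer cells; series mostly up to about 83 µM; nearly all actives have a fitted effect of over 20% in size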)
How it was run: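 Luminescence from CellTiter-Glo (ATP content) gave viability in HepG2 cells, read in the same wells as the MMP dye assay after 1 hr compound exposure at 37 C.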

[6] = qHTS assay to test for compound auto fluorescence at 590 nm (red) in HepG2 cells (AID 720674)
How it was run: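 We screened compounds on adherent HepG2 cells, incubating them for an hour at 37 C in 5% CO2 before reading emission at 590 nm under 540 nm excitation; values reflect equivalence to Rose Bengal sodium fluorescence.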

[7] = qHTS assay to test for compound auto fluorescence at 535 nm (green) in HepG2 cells (AID 720675)
[8] = qHTS assay to test for compound auto fluorescence at 460 nm (blue) in HEK293 cells (AID 720678)
How it was run: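 HEK293 cells (2,000 per well, medium with 10% dialyzed FBS) attached for 4-5 hr at 37C, then received compound and stood overnight at 37C, 5% CO2. Blue fluorescence was read at Ex/Em 405/460 nm and expressed relative to triamterene.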

[9] = qHTS assay to test for compound auto fluorescence at 590 nm (red) in HEK293 cells (AID 720679)
How it was run: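 HEK293 cells (2,000/well, medium with 10% dialyzed FBS) attached for 4-5 hr at 37C, received 23 nL compound and were incubated overnight at 37C, 5% CO2. Red fluorescence was then read at 540/590nm Ex/Em, referenced to Rose Bengal sodium.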

[10] = qHTS assay for small molecule disruptors of the mitochondrial membrane potential (AID 720635); also: potency is read from the fitted curve at half-maximal effect
How it was run: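 Mitochondrial membrane potential tracked with Mito-MPS dye, red aggregates (ex 540/em 590 nm) against green monomers (ex 490/em 535 nm). Compound treatment 1 hr at 37C, dye 30 min in HepG2.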
% is scaled to controls: 0 for no effect and ±100 for the full control effect.

OCCN(CCO)c1ccccc1
inactive: Potency [1] | Potency [2] | Potency [3] | Potency [4] | Potency [5] | outcome [6] | outcome [7] | outcome [8] | outcome [9]

CS(=O)(=O)c1ccc([C@@H](O)[C@@H](CF)NC(=O)C(Cl)Cl)cc1
inactive: Potency [1] | Potency [2] | Potency [3] | Potency [5] | Potency [10] | fluorescence, relative to Rose Bengal [6] -0.165% [at 18.6 µM] | fluorescence, % of fluorescein control [7] -0.0021% [at 18.6 µM] | fluorescence, % of triamterene [8] -0.0281% [at 18.6 µM] | fluorescence, % of fluorescent control [9] 0.0865% [at 18.6 µM]

CCN(CC)CCNC(=O)COc1ccc(Cl)cc1
inactive: Potency [1] | Potency [2] | Potency [3] | Potency [4] | Potency [5] | outcome [6] | outcome [7] | outcome [8] | outcome [9]

CC(=O)Nc1ccc(C)c(Cl)c1
inactive: Potency [1] | Potency [2] | Potency [3] | Potency [4] | Potency [5] | outcome [7] | outcome [8] | outcome [9]

CCCN(CCC)C(=O)C(CCC(=O)O)NC(=O)c1ccccc1 (stereo not drawn)
inactive: Potency [1] | Potency [2] | Potency [3] | Potency [4] | Potency [5] | outcome [6] | outcome [7] | outcome [8] | outcome [9]

COc1nc(C)nc(NC(=O)NS(=O)(=O)c2ccccc2OCCCl)n1
inactive: Potency [1] | Potency [2] | Potency [3] | Potency [5] | Potency [10] | outcome [6] | outcome [7] | outcome [8] | outcome [9]

CCCCCCCCCC#N
inactive: Potency [1] | Potency [2] | Potency [3] | Potency [4] | Potency [5] | outcome [6] | outcome [7] | outcome [8] | outcome [9]

OCCN1CCN(CCO)CC1
inactive: Potency [1] | Potency [2] | Potency [3] | Potency [4] | Potency [5] | outcome [7] | outcome [9]

CC(CNC1CCCCC1)OC(=O)c1ccccc1 (stereo not drawn)
inactive: Potency [1] | Potency [2] | Potency [3] | Potency [4] | Potency [5] | fluorescence, % of fluorescein control [7] 0.0399% [at 18.6 µM] | fluorescence, % of triamterene [8] 0.0231% [at 18.6 µM] | fluorescence, % of fluorescent control [9] 0.178% [at 18.6 µM]

CCCCNCCCC
inactive: Potency [1] | Potency [2] | Potency [3] | Potency [4] | Potency [5] | outcome [6] | outcome [7] | outcome [8] | outcome [9]

C[C@@H](N)C(=O)O
inactive: Potency [1] | Potency [2] | Potency [3] | Potency [4] | Potency [5] | outcome [6] | outcome [7] | outcome [8] | outcome [9]

Cc1ccsc1C(=CCCN1CCC[C@@H](C(=O)O)C1)c1sccc1C
inactive: Potency [1] | Potency [2] | Potency [3] | Potency [4] | Potency [5] | outcome [6] | outcome [7] | outcome [8] | outcome [9]

OCC(CBr)(CBr)CBr
inactive: Potency [1] | Potency [2] | Potency [3] | Potency [4] | Potency [5] | outcome [6] | outcome [7] | outcome [9]

O=C1C=CC(=O)O1
inactive: Potency [1] | Potency [2] | Potency [3] | Potency [4] | Potency [5] | outcome [6] | outcome [7] | outcome [8] | outcome [9]

CCCCNc1cc(C(=O)O)cc(S(N)(=O)=O)c1Oc1ccccc1
inactive: Potency [1] | Potency [2] | Potency [3] | Potency [4] | Potency [5] | fluorescence, relative to Rose Bengal [6] -0.242% [at 18.6 µM] | fluorescence, % of fluorescein control [7] 0.0391% [at 18.6 µM] | fluorescence, % of triamterene [8] 0.191% [at 18.6 µM] | fluorescence, % of fluorescent control [9] -0.225% [at 18.6 µM]

O=S(=O)(O)C(F)(F)F
inactive: Potency [1] | Potency [2] | Potency [3] | Potency [4] | Potency [5] | outcome [7] | outcome [8] | outcome [9]

COc1ccc(S(=O)(=O)Nc2nnc(CC(C)C)s2)cc1
inactive: Potency [1] | Potency [2] | Potency [3] | Potency [4] | Potency [5] | outcome [6] | outcome [7] | outcome [8] | outcome [9]

CC/C=C\CCOC(=O)CCCCC
inactive: Potency [1] | Potency [2] | Potency [3] | Potency [5] | Potency [10] | outcome [6] | outcome [7] | outcome [8] | outcome [9]

OC[C@H]1O[C@@H](O[C@H]2[C@H](O)[C@@H](O)[C@H](O)O[C@@H]2CO)[C@H](O)[C@@H](O)[C@H]1O
inactive: Potency [1] | Potency [2] | Potency [3] | Potency [4] | Potency [5] | outcome [6] | outcome [7] | outcome [8] | outcome [9]

O=C(C(Cl)Cl)N1CCOC12CCCCC2
inactive: Potency [1] | Potency [2] | Potency [3] | Potency [4] | Potency [5] | outcome [7] | outcome [9]

Cc1cccc(C)c1NC(=O)CN1CCCCCC1
inactive: Potency [1] | Potency [2] | Potency [3] | Potency [4] | Potency [5] | outcome [6] | outcome [7] | outcome [8] | outcome [9]

C[C@]12C(=O)OC(=O)[C@H]1[C@H]1C=C[C@@H]2C1
inactive: Potency [1] | Potency [2] | Potency [3] | Potency [4] | Potency [5] | outcome [6] | outcome [7] | outcome [9]

ICCc1ccccc1
inactive: Potency [1] | Potency [2] | Potency [3] | Potency [4] | Potency [5] | outcome [6] | outcome [7] | outcome [8] | outcome [9]

Cc1ccc([N+](=O)[O-])cc1Cl
inactive: Potency [1] | Potency [2] | Potency [3] | Potency [4] | Potency [5] | outcome [6] | outcome [7] | outcome [8] | outcome [9]

C=CCc1cc(OC)c(O)c(C(=O)NCCO)c1
inactive: Potency [1] | Potency [2] | Potency [3] | Potency [5] | Potency [10] | outcome [6] | outcome [7] | outcome [8] | outcome [9]

COc1cc(C)ccc1C(C)C
inactive: Potency [1] | Potency [2] | Potency [3] | Potency [5] | Potency [10] | outcome [7] | outcome [8] | outcome [9]

CCOc1ccc(NS(=O)(=O)c2ccc(N)cc2)nn1
inactive: Potency [2] | Potency [3] | Potency [4] | Potency [5] | Potency [10] | outcome [6] | outcome [7] | outcome [8] | outcome [9]

Cc1cc2nc(N)sc2cc1C
active: Potency [10] 49 µM
inactive: Potency [1] | Potency [3] | Potency [5] | outcome [7] | outcome [8] | outcome [9]

CCCc1c2oc(C(=O)O)cc(=O)c2cc2c(=O)cc(C(=O)O)n(CC)c12
inactive: Potency [1] | Potency [2] | Potency [3] | Potency [5] | Potency [10] | outcome [7] | outcome [8] | outcome [9]

Cc1c(-c2ccccc2)oc2c(C(=O)OCCN3CCCCC3)cccc2c1=O
inactive: Potency [1] | Potency [2] | Potency [3] | Potency [5] | Potency [10] | fluorescence, % of fluorescein control [7] 0.273% [at 18.6 µM] | fluorescence, % of fluorescent control [9] 0.0102% [at 18.6 µM]

CCC1(C)NC(=O)NC1=O (stereo not drawn)
inactive: Potency [1] | Potency [2] | Potency [3] | Potency [5] | outcome [7] | outcome [8] | outcome [9]

Nc1ccc2ccccc2c1S(=O)(=O)O
inactive: Potency [1] | Potency [3] | Potency [4] | Potency [5] | Potency [10] | outcome [7] | outcome [9]

CO[C@@]1(NC(=O)CSCC#N)C(=O)N2C(C(=O)O)=C(CSc3nnnn3C)CS[C@@H]21
inactive: Potency [1] | Potency [2] | Potency [3] | Potency [5] | Potency [10] | outcome [6] | outcome [7] | outcome [8] | outcome [9]

O=Cc1ccc(F)c(Br)c1
inactive: Potency [1] | Potency [2] | Potency [3] | Potency [5] | Potency [10] | outcome [6] | outcome [7] | outcome [8] | outcome [9]

CCc1nnc(NS(=O)(=O)c2ccc(N)cc2)s1
inactive: Potency [1] | Potency [2] | Potency [3] | Potency [5] | outcome [6] | outcome [7] | outcome [8] | outcome [9]

CC[C@H]1CC[C@H](NCc2cc3c(cc2OC)[C@H]2C[C@H]2C(=O)N3C)[C@H](c2ccccc2)N1
inactive: Potency [3] | Potency [5] | Potency [10] | outcome [7] | outcome [8] | outcome [9]
active: Potency [1] 6.86 µM

O=c1oc2c(O)c(O)cc3c(=O)oc4c(O)c(O)cc1c4c23
inactive: Potency [2] | Potency [3] | Potency [4] | Potency [5] | Potency [10] | outcome [6] | outcome [7] | outcome [8] | outcome [9]

CC(C)OC(C)C
inactive: Potency [1] | Potency [2] | Potency [3] | Potency [5] | outcome [6] | outcome [7] | outcome [8] | outcome [9]

ClC(Cl)Cl
inactive: Potency [1] | Potency [3] | Potency [4] | Potency [5] | Potency [10] | outcome [6] | outcome [7] | outcome [8] | outcome [9]
